Assay results: PubChem BioAssay (EPA / NIEHS)
Where “and” joins values, the source holds several entries; their conditions need not be identical. Identical values can stand only once. Some compounds were tested as several samples or in several runs, with calls that do not always agree. Calls of active or inactive are those of the source. Rule for the calls: active = hit-call score of the fitted dose curve at least 0.9, where 1 is the maximum; inactive = score below 0.9.

Assay: ATG_CMV_CIS: Attagene CIS-FACTORIAL HepG2 Assay for human CMV (Internal Marker) (AID 2282928);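 note: endpoint acts as a background internal control marker rather than a target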
Settings: HepG2 CMV promoter reporter, transcription factor profiling; actives raise or lower the signal
Protocol: ATG_CIS is a cell-based, multiplexed-readout assay that uses HepG2, a human liver cell line, with measurements taken at 24 hours after chemical dosing in a 24-well plate.ATG_CMV_CIS is one of 52 assay component(s) measured or calculated from the ATG_CIS assay. It is designed to make measurements of mRNA induction, a form of inducible reporter, as detected with fluorescence intensity signals by Reverse transcription polymerase chain reaction (RT-PCR) and Capillary electrophoresis technology.Data from the assay component ATG_CMV_CIS was analyzed into 1 assay endpoint. This assay endpoint, ATG_CMV_CIS, was analyzed with bidirectional fitting relative to DMSO as the negative control and baseline of activity. Using a type of inducible reporter, measures of mRNA for gain or loss-of-signal activity can be used to understand the background control at the transcription factor-level as they relate to the gene . Furthermore, this assay endpoint can be referred to as a secondary readout, because this assay has produced multiple assay endpoints where this one serves a background control function. To generalize the intended target to other relatable targets, this assay endpoint is annotated to the background measurement intended target family, where the subfamily is internal marker.
Human liver HepG2 cells are transiently transfected with multiple reporter transcription units (MRTUs) in 6-well plates using FuGene 6 reagent (Roche; 3 ml FuGene/1 mg DNA). The MRTU constructs are regulated by a cis-regulating element (promoter). […] A major difference between the CIS and TRANS system is that in CIS activities of endogenous TFs are measured, whereas the TRANS assay evaluates changes in activities of exogenous, chimeric NR-Gal4 proteins. […] At the end of 24 hour incubation, total RNA was isolated using TriZol reagent (Invitrogen). The isolated RNA is then reverse-transcribed using oligo(dT) primer and Mo-MLV reverse transcriptase (Invitrogen) with DNAse I (Ambion) treatment for 30 min. The one-tenth of the produced cDNA was amplified by PCR using Taq DNA polymerase (Invitrogen) and two reporter sequence-specific primers. The PCR products were fluorescently labeled by primer extension with 6-arboxyfluorescein (6-FAM) 5'-labeled reporter sequence-specific primer (2 min at 95 C, 20 s at 68 C and 10 min at 72 C) and these products were digested with 5U of HpaI (New England Biolabs) for 2h at 37 C. The fragments were purified using Qiaquick PCR columns (Qiagen), analyzed on an ABI 3130xL genetic analyzer (Applied Biosystems) with peak positions identified by using a set of X-rhodamine (ROX)-labeled MapMarker1000 molecular weight standards (BioVentures). The raw capillary electrophoresis data was processed using Attagraph software (Attagene).

| SMILES | outcome | AC50 |
| --- | --- | --- |
| CC(=[OH+])/C=C(/C)[O-].CC(=[OH+])/C=C(/C)[O-].CC(=[OH+])/C=C(/C)[O-].[Al] | inactive |  |
| CC(C)(OO)c1ccccc1 | inactive |  |
| O=[N+]([O-])c1ccc(O)c([N+](=O)[O-])c1 | inactive |  |
| ClC1(Cl)C2(Cl)C3(Cl)C4(Cl)C(Cl)(Cl)C5(Cl)C3(Cl)C1(Cl)C5(Cl)C24Cl (stereo not given) | inactive |  |
| CN(C)N=O | inactive |  |
| CC(C)c1ccc(CO)cc1 | inactive |  |
| COP(=S)(OC)Oc1ccc(S(=O)(=O)N(C)C)cc1 | inactive |  |
| O=C(O)C(Cl)(Cl)Cl | inactive |  |
| ClCCBr | inactive |  |
| Nc1ncc([N+](=O)[O-])s1 | inactive |  |
| C[C@@H](Oc1ccc(Cl)cc1Cl)C(=O)O | inactive |  |
| N#CCc1ccc(Cl)cc1 | inactive |  |
| CC1CN1P(=O)(N1CC1C)N1CC1C (stereo not given) | inactive |  |
| Nc1ccc(-c2ccc(N)c(Cl)c2)cc1Cl |  | 2.15 µM (active) |
| CCCCP(CCCC)CCCC | inactive |  |
| BrCCBr | inactive |  |
| O=C(c1ccccc1)C(Cl)Cl |  | 28.7 µM (active) |
| CC(=O)C(Cl)C(=O)N(C)C (stereo not given) | inactive |  |
| C[C@H]1O[C@@H](O[C@H]2[C@@H](O)C[C@H](O[C@H]3[C@@H](O)C[C@H](O[C@H]4CC[C@@]5(C)[C@H](CC[C@@H]6[C@@H]5CC[C@]5(C)[C@@H](C7=CC(=O)OC7)CC[C@]65O)C4)O[C@@H]3C)O[C@@H]2C)C[C@H](O)[C@@H]1O | inactive |  |

| SMILES | outcome | AC50 |
| --- | --- | --- |
| CCOP(=S)(OCC)SCCS(=O)(=O)CC | inactive |  |
| COc1cc2c(cc1OC)[C@@]13CCN4CC5=CCO[C@H]6CC(=O)N2[C@H]1[C@H]6[C@H]5C[C@H]43 | inactive |  |
| C[C@]12CCC(=O)C[C@@H]1CC[C@@H]1[C@@H]2CC[C@]2(C)[C@@H](O)CC[C@@H]12 | inactive | 52.1 µM (active) |
| O=C(O)C(F)(F)C(F)(F)C(F)(F)C(F)(F)C(F)(F)C(F)(F)C(F)(F)C(F)(F)C(F)(F)C(F)(F)F |  | 50.4 µM (active) and 31.3 µM (active) |
| O=C(O)Cc1ccccc1 | inactive |  |
| Nc1ccc(N=Nc2ccc(-c3ccc(N=Nc4c(S(=O)(=O)O)cc5cc(S(=O)(=O)O)c(N=Nc6ccccc6)c(O)c5c4N)cc3)cc2)c(N)c1 | inactive |  |
| C[C@@H]1C[C@@H]([C@H](O)CC2CC(=O)NC(=O)C2)C(=O)[C@@H](C)C1 | inactive | 0.286 µM (active) |
| COc1ccc(C=O)cc1 | inactive |  |
| ClC1=C(Cl)[C@]2(Cl)[C@H]3[C@H]([C@H]4C=C[C@H]3C4)[C@@]1(Cl)C2(Cl)Cl | inactive |  |
| C[C@]12CC[C@H](O)CC1=CC[C@@H]1[C@@H]2CC[C@]2(C)C(=O)CC[C@@H]12 |  | 27.7 µM (active) |
| Cc1ccccc1C(=O)Nc1cccc(OC(C)C)c1 |  | 61.9 µM (active) |
| Oc1cccc2cccnc12 | inactive | 139 µM (active) |
| ClCc1cccnc1 | inactive |  |
| CCCCOCCOC(C)=O | inactive |  |
| CCOP(=S)(OCC)SCSP(=S)(OCC)OCC | inactive |  |
| CC(=O)OC(c1ccccc1)C(Cl)(Cl)Cl (stereo not given) | inactive |  |
| CCC(C)c1cccc(C(C)CC)c1O (stereo not given) | inactive |  |
| O=C1C(Cl)=C(Cl)C(=O)c2ccccc21 | inactive |  |
